Source: PubChem
Rows were chosen to be rich in hits. Some 9.5% of all compounds tested hit in one or more screens of this group.
Pf growth 96h = inhibits malaria parasite growth, 96 h. P. falciparum luciferase reporter growth, 96 h. Potency, µM (doses to about 28.7 µM), actives largely listed as inhibitors. 6.9% of 320,000 active. AID 504834; active = well fitted inhibition curve with a large enough effect; inconclusive = small, poorly fitted or top-dose-only effect, or another doubt; inactive = no such curve, though single readings can be large or run the other way
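Two-generation exposure (96 h) targets delayed-death phenotype. Reporter parasites carrying integrated firefly luciferase, in red cells at 2% hematocrit and 0.05% parasitemia final, kept at 37 C, 5% CO2; luminescence loss indicates inhibition.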
RE007 growth inh = less growth of the S. pombe RE007 Vpr strain | S. pombe RE007 Vpr strain, BacTiter-Glo ATP luminescence, 24 h | 0.21% of 360,000 active | AID 651644 | Potency, µM (top dose mostly 92.2 µM), actives largely listed as inhibitors; active = well fitted falling curve with a large enough effect; inconclusive = small, poorly fitted or top-dose-only effect; inactive = no such curve, though single readings can be large or run the other way; note: nearly all actives have a fitted effect of over 50% in size
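Fission yeast RE007 carrying one integrated HIV-1 vpr copy, seeded at OD 0.01 in PMG+AL medium with 23 nL pinned compound. Grown 24 h at 30 degrees; viability read by BacTiter-Glo luminescence after 5 min.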
SARS PLP yeast = SARS-CoV PLP inhibition in yeast; Potency, µM (doses to about 32.9 µM), actives largely listed as activators; 0.19% of 330,000 active; S. cerevisiae expressing SARS-CoV PLpro, growth rescue; AID 485353; note: nearly all actives have a fitted effect of over 55% in size
Pf growth 48h = P. falciparum growth inhibition at 48 hours (one generation); P. falciparum luciferase growth in erythrocytes, 48 h; Potency, µM (series often up to 28.7 µM), actives largely listed as inhibitors; AID 504832; 5.9% of 310,000 active; active = well fitted inhibition curve with a large enough effect; inconclusive = small, poorly fitted or top-dose-only effect, or another doubt; inactive = no such curve, though single readings can be large or run the other way
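Firefly luciferase activity from engineered P. falciparum reports growth; inhibitors lower the luminescent signal. Cultures contained 2% hematocrit erythrocytes at 0.1% final parasitemia.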
NS1 inh = blocks influenza NS1 protein function; 0.4% of 270,000 active; Potency, µM (series often up to 46.1 µM); note: actives are rising curves; nearly all actives have a fitted effect of over 50% in size
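S. cerevisiae expressing influenza A NS1, grown in glucose, washed, then diluted 1:100 into pH 6.0 -URA galactose medium with 23 nl compound. Growth recovery read as OD600; NS1-free strain serves as control.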
Each line names hits and unclear results; the compound was inactive in the other large screens. Unless noted, calls come from the whole dose curve.

CCCC(=O)Nc1cccc(-c2nc3ccccc3c(=O)o2)c1	none
COc1ccc(C2NC(=S)NC3=C2CCc2cc(OC)ccc23)cc1 (stereo not drawn)	Pf growth 96h 5.86µM, Pf growth 48h inconclusive
CC(C)(C)NC(=O)C1(C)CCC(=O)N1C1CC1 (stereo not drawn)	none (no result: Pf growth 96h, SARS PLP yeast, Pf growth 48h, NS1 inh)
CCCn1nnnc1NCc1ccc(C(C)C)cc1	none
COc1ccccc1/C=C/C(=O)OCC(=O)Nc1c(C)nn(-c2ccccc2)c1C	Pf growth 96h inconclusive, Pf growth 48h inconclusive (no result: NS1 inh)
CCCC(C(=O)Nc1ccc(S(=O)(=O)N2CCOCC2)cc1)c1ccccc1 (stereo not drawn)	Pf growth 96h 9.28µM, Pf growth 48h 13.1µM (no result: NS1 inh)
Cc1ccc(NC(=O)CN2C(=O)S/C(=C\c3cc(C)n(C)c3C)C2=O)cc1	none
O=C(Oc1c(CN2CCOCC2)cc(Cl)c2cccnc12)c1ccc(F)cc1	Pf growth 48h 4.7µM
CC(=O)N1CCCc2cc(S(=O)(=O)N(C)Cc3ccccc3)ccc21	Pf growth 96h inconclusive
CCN(CC)c1ccc(/C=N/Nc2ccc(C)cc2)c(O)c1	Pf growth 96h inconclusive, SARS PLP yeast inconclusive
CC(C)C[C@H](NC(=O)OC(C)(C)C)C(=O)N[C@@H](CO)[C@H](O)[C@@H]1C[C@@H]1C(=O)N(C)C	Pf growth 48h inconclusive
CN1CCN(C(=O)OC2CC3CC2[C@H]2CCCCN2C3=O)CC1 (stereo partly drawn)	none (no result: Pf growth 96h, SARS PLP yeast, Pf growth 48h, NS1 inh)
CN(C1=C(N2CCCCC2)C(=O)c2ccccc2C1=O)c1ccccc1	SARS PLP yeast inconclusive, Pf growth 48h 8.3µM (no result: Pf growth 96h)
COc1cccc(OC)c1OCC(O)CN1CCN(c2ccccc2F)CC1 (stereo not drawn)	Pf growth 96h 4.65µM
COc1cc(/C=C/C(=O)c2ccc(NS(=O)(=O)c3ccc(C)cc3)cc2)cc(OC)c1O	Pf growth 96h inconclusive, Pf growth 48h 11.7µM, NS1 inh inconclusive
CCC(CC)C(=O)Nc1c2c(nn1-c1ccc(OC)cc1)CS(=O)C2 (stereo not drawn)	Pf growth 96h 0.0329µM (no result: Pf growth 48h)
CCCn1nc(C(=O)Nc2nc3ccccc3[nH]2)c2ccccc2c1=O	Pf growth 96h inconclusive, Pf growth 48h 15µM
CCN(CC)S(=O)(=O)c1ccc(Nc2nc3ccccc3n3nnnc23)cc1	Pf growth 48h 4.7µM, NS1 inh inconclusive
COc1cc(/C=C2\CCC(C3CCCC3)C2=O)ccc1OC(C)C (stereo not drawn)	Pf growth 96h inconclusive, Pf growth 48h 2.1µM
CC(C)Oc1ccc(S(=O)(=O)N2CCCCC2)cc1NC(=O)CN1CCCC1c1cccs1 (stereo not drawn)	Pf growth 96h 4.1µM, Pf growth 48h 4.1µM (no result: NS1 inh)
C#CCOCCOCCOCCNc1nc(N2CCN(C(=O)[C@H](Cc3cc4ccccc4[nH]3)n3cc([C@@H](N)C(C)CC)nn3)CC2)nc(N2CCN(C(=O)[C@H](Cc3cc4ccccc4[nH]3)n3cc([C@@H](N)Cc4ccc(O)cc4)nn3)CC2)n1 (stereo partly drawn)	Pf growth 96h inconclusive, Pf growth 48h inconclusive (no result: RE007 growth inh)
CSc1nnc2n(C3CCCCC3)c(=O)c3c4c(sc3n12)CCCC4	none (no result: RE007 growth inh)
CCN(CC)c1ccc(/C=N/Nc2nc3ccccc3[nH]2)cc1	Pf growth 96h 2.6µM, Pf growth 48h 1.9µM
Cc1ccc(CN2CCCN(C)CC2)c(C)c1	none
O=C(NCCc1ccccn1)c1cncc(Br)c1	none
CCN(Cc1ccccc1)C(c1ccc(C)cc1)c1nnnn1C(C)(C)C (stereo not drawn)	Pf growth 96h 8.28µM (no result: Pf growth 48h)
CCn1cc(C(=O)N[C@@H](CCSC)C(=O)NC(C)(C)CO)c(=O)c2cc3c(cc21)OCO3	Pf growth 96h 1.47µM, Pf growth 48h 1.85µM
Cc1cc(OC(C)C(=O)NCc2cccnc2)c2c3c(c(=O)oc2c1)CCC3 (stereo not drawn)	Pf growth 96h 10µM, Pf growth 48h inconclusive
COc1ccc(CC(=O)Nc2nc(OCC(F)(F)F)cnc2-c2ccc(Cl)cc2Cl)cc1	none (no result: Pf growth 96h, SARS PLP yeast, Pf growth 48h, NS1 inh)
O=S(=O)(c1ccccc1)N1N=C(c2ccc(Br)cc2)CC1c1ccco1 (stereo not drawn)	Pf growth 96h inconclusive, Pf growth 48h inconclusive
CCOc1cc2c(cc1O)C(=NOC)CC1C2CCC2(C)C(O)CCC12 (stereo not drawn)	none (no result: Pf growth 96h, SARS PLP yeast, Pf growth 48h, NS1 inh)
O=C(O)CCC(=O)N1CCc2cc(S(=O)(=O)Nc3ccc4c(c3)OCCO4)ccc21	Pf growth 96h 13.1µM (no result: Pf growth 48h)
Cc1ccc(Nc2nc(Cl)nc(NC(C)(C)C)n2)cc1	none
Cn1c(=O)c2c(nc(SCCN3CCCCC3)n2Cc2ccccc2)n(C)c1=O	Pf growth 96h 2.3µM, Pf growth 48h inconclusive
CCOc1ccc(N(CC(=O)NCCc2ccc(C)cc2)S(=O)(=O)c2c(C)noc2C)cc1	Pf growth 96h inconclusive, Pf growth 48h inconclusive
CCC(C)NCCC(=O)Nc1ccc(Cl)c(S(=O)(=O)Nc2ccc(Cl)cc2)c1 (stereo not drawn)	Pf growth 96h 9.3µM, Pf growth 48h 10µM (no result: NS1 inh)
C#CCOCCOCCOCCNc1nc(N2CCOCC2)nc(N2CCN(C(=O)[C@H](Cc3cc4ccccc4[nH]3)n3cc([C@@H](N)CC(C)C)nn3)CC2)n1	Pf growth 96h 4.1µM, Pf growth 48h 2.3µM
COc1ccccc1C(=O)NC(=O)CSc1nncn1C(C)C	none (no result: NS1 inh)
COc1ccccc1/C=C/C(=O)NCC(=O)N/N=C/c1ccc(C)o1	none
C/C(=C\[C@@H](NP(=O)(c1ccccc1)c1ccccc1)c1ccccc1)CO[Si](c1ccccc1)(c1ccccc1)C(C)(C)C	none (no result: Pf growth 96h, SARS PLP yeast, Pf growth 48h, NS1 inh)
COc1ccc(OC)c(NC(=O)C2CCN(S(=O)(=O)c3ccc4c(c3)CC(C)N4C(C)=O)CC2)c1 (stereo not drawn)	Pf growth 96h 15µM, Pf growth 48h inconclusive
CCC1CCCCN1S(=O)(=O)c1ccc(NC(=O)c2cccs2)cc1 (stereo not drawn)	Pf growth 48h 2.33µM
Cc1oc2cc3oc(=O)c(CCC(=O)NCc4ccccn4)c(C)c3cc2c1C	Pf growth 96h inconclusive
CN1/C(=C\C(=O)COC(=O)c2ccco2)C(C)(C)c2ccccc21	none (no result: NS1 inh)
CCN(CC)c1ccc(/C=N/n2nnnc2N)c(O)c1	none
Cc1ccc(S(=O)(=O)N2CCC(=O)N([C@H](COCc3ccc(Cl)cc3)Cc3ccccc3)CC2)cc1	none (no result: Pf growth 96h, SARS PLP yeast, Pf growth 48h, NS1 inh)
CCN(c1ccccc1)S(=O)(=O)c1ccc(OC)c(NC(=O)Cc2ccc(OC)c(OC)c2)c1	Pf growth 96h inconclusive, Pf growth 48h inconclusive (no result: NS1 inh)
COCCNC(=O)c1nn2c(C(F)(F)F)cc(-c3ccccc3)nc2c1Cl	none
CCC(C)NC(=O)[C@H](CSCc1ccccc1)N1Cc2ccccc2C1=O (stereo partly drawn)	Pf growth 96h 10µM
CSc1ncccc1C(=O)Nc1cccc(S(=O)(=O)N2CCCCC2)c1	Pf growth 96h 10µM, Pf growth 48h 12µM (no result: NS1 inh)
CCNC(=O)C1(C)CCCN(C(=O)c2ccccc2Br)C1 (stereo not drawn)	none (no result: Pf growth 96h, SARS PLP yeast, Pf growth 48h, NS1 inh)
CCCn1c2ccc(C)cc2c2nnc(SCCN3CCCCC3)nc21	Pf growth 96h 9.3µM, Pf growth 48h inconclusive, NS1 inh inconclusive
C#CCOCCOCCOCCNc1nc(N2CCN(C(=O)C(Cc3cc4ccccc4[nH]3)n3cc(C(N)Cc4ccc(O)cc4)nn3)CC2)nc(N2CCN(C(=O)C(Cc3cc4ccccc4[nH]3)n3cc(C(N)Cc4ccc(O)cc4)nn3)CC2)n1 (stereo not drawn)	Pf growth 96h inconclusive, Pf growth 48h 2.3µM
CCN(Cc1ccccc1)C(=O)CN1C(=O)COc2ccc(S(=O)(=O)N3CCCCCC3)cc21	Pf growth 96h inconclusive, Pf growth 48h 10µM
C#CCOCCOCCOCCNc1nc(N2CCN(C(=O)CCCCCCCCCCNC(=O)[C@H](CCCCN)n3cc(CCO)nn3)CC2)nc(N2CCN(C(=O)CCCCCCCCCCNC(=O)[C@H](CCCCN)n3cc(CCO)nn3)CC2)n1	Pf growth 96h 7.4µM, Pf growth 48h 4.1µM (no result: NS1 inh)
Fc1cccc(Nc2nc3ccccc3n3nnnc23)c1	Pf growth 96h 6.6µM (no result: Pf growth 48h)
C/C(=N\Nc1ccc(Cl)c(Cl)c1)c1ccc(-n2ccnc2)cc1	Pf growth 96h 4.65µM, Pf growth 48h 11.7µM
O=C(CN1C(=O)NC2(CCCC2)C1=O)NNC(=O)c1ccc(F)cc1	none (no result: NS1 inh)
CC1CCCCN1C(=O)CN1CCN(S(=O)(=O)c2ccc(Br)cc2Cl)CC1 (stereo not drawn)	Pf growth 96h inconclusive, Pf growth 48h inconclusive (no result: NS1 inh)
